# Measurements as given in PubChem BioAssay (NCATS).
# Records with an inconclusive call do not appear. Active and inactive are the calls of the source. Calls come from the whole dose curve; as a rule, active = well fitted inhibition curve with a large enough effect; inconclusive = small, poorly fitted or top-dose-only effect; inactive = flat fitted curve, though single readings scatter.
# Molecular target: Calcium and integrin-binding protein 1 (Homo sapiens) (UniProt Q99828)
# Test: Primary qHTS for Identification of Calcium Integrin Binding Protein 1 (CIB1) Competitor (AID 1508620);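 note: GST tagged CIB1 binding a fluorescein labelled alphaIIb integrin peptide tracer; top concentration of the series differs between compounds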
# Conditions: CIB1-GST / FITC-alphaIIb peptide fluorescence polarization; series mostly up to 114 µM; activity change, negative = inhibition: at the top concentration
# Method in brief: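 Fluorescence polarization competition: CIB1-GST (1 uM final) preincubated with compound 15 min at room temperature, then FITC-labeled alphaIIb peptide (100 nM final) added for another 15 min. Polarization read at Ex 480/Em 540.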
# % is set by controls: 0 for no effect and ±100 for the full control effect.
# Sequence of Calcium and integrin-binding protein 1 (Homo sapiens) (Q99828 whole entry, looked up): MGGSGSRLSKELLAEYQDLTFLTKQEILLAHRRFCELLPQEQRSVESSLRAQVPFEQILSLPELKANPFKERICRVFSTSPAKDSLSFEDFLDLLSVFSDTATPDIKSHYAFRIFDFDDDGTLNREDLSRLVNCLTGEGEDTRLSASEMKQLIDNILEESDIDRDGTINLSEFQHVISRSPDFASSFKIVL
Structure (SMILES),Potency,"activity change, negative = inhibition"
O=C(NC1CCCc2c1cnn2-c1ccc(F)cc1F)c1ccccn1 (stereo not given),inactive,
Cc1cc(C)nc(NC(=S)N2CCN(c3cccc(S(C)(=O)=O)c3)CC2)c1,,-3.91% (inactive)
COc1ccc(-c2ccc(Nc3nc(-c4ccncc4)nc4ccccc34)cc2F)cc1F,,5.65% (inactive)
CCOC(=O)c1ccc(O)c2ncc(NCC3CCCN(CCc4ccccc4)C3)cc12 (stereo not given),,-6.05% (inactive)
O=C1Nc2c(Cl)cccc2/C1=C\c1cc(Cl)c(O)c(Cl)c1,,14% (inactive)
O=C1CCc2cc(S(=O)(=O)Nc3ccc4c(c3)CCC4)ccc2N1,,6.39% (inactive)
Cc1cc2c(s1)c1cnn(Cc3ccc(OC(F)F)cc3)c(=O)c1n2C,,-2.55% (inactive)
Cc1cc2c(s1)c1cnn(Cc3ccc(S(C)(=O)=O)cc3)c(=O)c1n2C,,6.19% (inactive)
CN(Cc1ccco1)c1ncnc2ccc(-c3ccc4c(ccn4C)c3)cc12,,-3.65% (inactive)
Fc1ccccc1-c1nc(NCc2ccc(-c3cccnc3)cc2)c2ccccc2n1,,2.9% (inactive)
CCn1cnc2c(Nc3ccc(CC(=O)N=C(N)N)cc3)nc(C#N)nc21,,2.97% (inactive)
CCNc1cccc(S(=O)(=O)N2CCCN(S(=O)(=O)c3ccc4c(c3)OCCO4)CC2)c1,,-1.14% (inactive)
CCC(Nc1ncnc2ccc(-c3c(C)noc3C)cc12)c1ccccc1 (stereo not given),,3.97% (inactive)
COc1ccc(-n2c(C)c(C(C)=O)c3ccccc32)cc1,inactive,
Oc1ccc(CNc2nccc3ccccc23)c2cccnc12,,0.4% (inactive)
Cc1cc2c(s1)c1cnn(Cc3cc(F)ccc3F)c(=O)c1n2C,,-1.37% (inactive)
Cc1ccc(OCCn2c(CCNC(=O)c3ccc(C#N)cc3)nc3ccccc32)cc1,,1.57% (inactive)
COc1ccc(OC)c(C2=Nn3c(nnc3-c3ccccc3C)SC2)c1,,2.78% (inactive)
Cc1cccc(-n2cnc3cc(C(=O)NC(C)(C)C)ccc32)c1,,4.18% (inactive)
FC(F)(F)c1ccccc1-c1nc2c(c(NCc3ccc(-c4cccnc4)cc3)n1)CCC2,,2.02% (inactive)

Structure (SMILES),Potency,"activity change, negative = inhibition"
O=C1NC2=C(C(=O)CCC2)C(c2ccccc2Cl)N1 (stereo not given),,7.09% (inactive)
Cc1cc2c(s1)c1cnn(Cc3ccc(Br)cc3)c(=O)c1n2C,,-1.38% (inactive)
O=C(CCCc1ccccc1)NC(c1ccco1)c1cc(Cl)c2cccnc2c1O (stereo not given),,-11.4% (inactive)
O=S(=O)(c1ccc2c(c1)OCCO2)N1CCN(S(=O)(=O)c2ccccc2F)CC1,,-3.67% (inactive)
O=C(NCCCc1cnc[nH]1)NCCCN(Cc1ccc(Cl)c(Cl)c1)c1ccc(Br)cn1,,13% (inactive)
CCCn1c(C)nc2c(NCCN(CC)CC)nc(C)nc21,,8.2% (inactive)
Cc1ccnc(NC(=S)N2CCN(c3ccc(C(F)(F)F)cc3)CC2)c1,,-13% (inactive)
O=[S+]([O-])(Nc1ccc(N2CCNCC2)cc1)c1ccc(NCc2cccc(Cl)c2O)cc1,,-17.2% (inactive)
COc1cccc(CNc2ccc(S(=O)(=O)Nc3ncc(C)s3)cc2)c1O,inactive,
Cc1ccc(-c2cnn(CC(=O)NCCc3ccccc3)c(=O)c2)cc1,,2.92% (inactive)
CN(CC(=O)Nc1ccc(N2CCOCC2)cc1)Cc1cccc2ccccc12,,1.24% (inactive)
COc1ccc(-c2ccc3ncnc(NCc4nc(C)cs4)c3c2)cc1OC,,-8.26% (inactive)
Cc1cccc(CNc2ncnc3ccc(-c4ccccc4Cl)cc23)c1,,2.68% (inactive)
CCOC(=O)c1cccc(NS(=O)(=O)c2ccc(NC(=O)Cc3ccc(Cl)c(Cl)c3)cc2)c1,,0.405% (inactive)
O=S(=O)(c1ccc2c(c1)OCCO2)N1CCN(S(=O)(=O)c2ccc3nc(Cl)c(Cl)nc3c2)CC1,,-7.19% (inactive)
COc1ccc(-c2nc3ccccc3c(=O)n2Cc2ccco2)cc1COc1c(C)cccc1C,,1.13% (inactive)
CC(=O)Nc1sc2c(c1-c1ccc3c(c1)OCO3)CCNC2,,1.43% (inactive)
COc1ccc(N2C(=O)c3ccccc3S2(=O)=O)cc1,,0.496% (inactive)
O=C(Nc1ccc2ccccc2c1)Nc1nnc(-c2ccccc2Cl)s1,,9.84% (inactive)
COc1ccc(C2=Nn3c(nnc3-c3cccc(OC)c3OC)SC2)cc1OC,,2.48% (inactive)
